# Results as given in PubChem BioAssay AID624256 (NMMLSC, 2012).
# Screen size: about 360,000 compounds; about 3,700 (1%) were called active. Another 2% or so got no clear call; they are omitted.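 The calls were made as follows: active = normalized GFP-positive differentiation at or above the plate's own cutoff, the solvent-only control mean plus 3 SD; inconclusive = no clear call, values can overlap the other calls; inactive = the rest.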 The entries come from a sample that favours actives as a whole. Where a SMILES comes first, the peptide text is derived from it. The star is where a group is joined. OPac = O=C(CO*)c1ccccc1; Bz = O=C(c1ccccc1)*
# Experiment: induction of myeloid progenitor differentiation, primary screen, cell-based, flow cytometry, MLPCN library (AID 624256);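 as to GFP+ MAC1+ double positive: cells exposed to compound for four days before flow analysis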;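 as to normalized GFP-positive differentiation: cells exposed to compound for four days before flow analysis; 0% = DMSO wells and 100% = fulvestrant positive control at 5 µM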
# Settings: ER-HoxA9 myeloid progenitors, lysozyme-GFP differentiation, at 10 µM; GFP+ MAC1+ double positive: measured here: differentiation confirmed by MAC1 staining, stronger effect = higher value; normalized GFP-positive differentiation: stronger effect = higher value
SMILES,GFP+ MAC1+ double positive [%],outcome,normalized GFP-positive differentiation
COc1cc(OC)cc(C2=Cc3ccccc3C(CC(=O)c3ccco3)N2c2ccc(-c3cnc(OC)nc3)cc2)c1 (stereo unspecified),1,inactive,–
O=S1(=O)CC(N2CCN(CCO)CC2)CN1Cc1cn(Cc2ccc(Cl)cc2)nn1 (stereo unspecified),1.6,inactive,–
COc1ccc(C2C3=C(CCCC3=O)N(CC(=O)O)C3=C2C(=O)CCC3)cc1,17.3,–,322% (active)
COc1ccc(S(=O)(=O)NC(=O)C2(C)CCN2C(=O)COc2ccc(Cl)cc2)cc1 (stereo unspecified),0.8,inactive,–
CN1C=CC=C/C1=C1\SC(=S)N(Cc2ccccc2)C1=O,0.2,inactive,–
CCOC1=C2[C@@H](CN(S(=O)(=O)c3ccc(C)cc3)[C@H]2c2ccccc2F)[C@H]2C(=O)N(Cc3ccccc3)C(=O)[C@H]2C1,1.5,inactive,–
CCC(=O)c1ccc(OCC(=O)OCC(=O)NC2CCCCCC2)cc1,1.4,inactive,–
COc1ccc(C(=O)C[n+]2ccc(N)c(C)c2C)cc1,10.1,–,39.6% (active)
CN(C(=O)CN1CCN(c2cc(-c3ccc(OCc4ccccc4)cc3)ncn2)CC1)c1ccccc1,1.4,inactive,–
CC1(C(=O)NS(=O)(=O)Cc2cccc(Cl)c2)CCN1C(=O)Cc1ccccc1 (stereo unspecified),1.3,inactive,–
O=C(Cc1nc2ccccc2[nH]c1=O)c1ccc(Cl)cc1,72.3,–,347% (active)
CN1OC[C@@H]2CN(S(=O)(=O)c3cccc4ccccc34)[C@H](c3ccc(N4CCCCC4)cc3)C[C@@H]21,0.8,inactive,–
Cc1cccc(N2CCN(C(=O)c3cccc(S(=O)(=O)N4CCc5ccccc5C4)c3)CC2C)c1 (stereo unspecified),7.3,–,31.5% (active)
O=C1Nc2ccccc2NC(c2ccc3c(c2)OCO3)=C1N(Cc1ccc(F)cc1)C(=O)c1ccco1,0.3,inactive,–
COC(=O)C(C)NC(=O)COc1ccc2ccccc2c1 (stereo unspecified),1.3,inactive,–
O=C(NC1CCCC1)C1c2ccccc2OCC(=O)N1CC(F)(F)F (stereo unspecified),0.5,inactive,–
O=C(N[C@@H](Cc1ccccc1)C(=O)OCc1ccccc1)c1nc[nH]c1C(=O)N[C@@H](Cc1ccccc1)C(=O)OCc1ccccc1,0.2,inactive,–
CCOc1ccc(CC(=O)NCCS(=O)(=O)N2CCN(c3ccccc3)CC2)cc1,0.6,inactive,–
O=C(C(=O)N1CCN(c2ccccc2)CC1)c1ccc2c(c1)OCO2,1,inactive,–
Cc1ccc(C2=CSC3=NS(=O)(=O)CCN23)cc1C,4.9,–,25% (active)
COCCNC(=O)C1CCCN(Cc2ccccc2Cl)CC1 (stereo unspecified),0.5,inactive,–
Cc1ccc2c(c1)c1ncn(Cc3ccc(F)cc3)c(=O)c1n2C,2.8,–,18% (active)

SMILES,GFP+ MAC1+ double positive [%],outcome,normalized GFP-positive differentiation
O=C(Cc1ccccc1)Nc1ccc(C(=O)Nc2ccccc2C(=O)O)cc1,1.7,inactive,–
COC(=O)C[n+]1cccc2ccccc21,1,–,236% (active)
CSCCC(NS(=O)(=O)c1ccccc1F)C(=O)N1CC=C(c2ccccc2)CC1 (stereo unspecified),1.3,–,63.9% (active)
CCOC(=O)c1ccn(S(=O)(=O)c2ccc(C)cc2)c1-c1ccccc1,1.4,inactive,–
CC(C)n1c(CN2CCN(Cc3ccccc3)CC2)nc2ccccc21,0.1,inactive,–
CC(C)(C)NC(=O)NC(=O)COC(=O)CCC1CCCCC1,0.5,inactive,–
COc1cc(/C=C2/C(=O)NN(c3ccc(F)cc3)C2=O)cc([N+](=O)[O-])c1O,0.5,inactive,–
CC(=O)N1C[C@@H](CO)[C@@H](N(C)C(=O)c2ccco2)C[C@H]1c1ccccc1,0.1,inactive,–
Cc1ccc(F)c(S(=O)(=O)NC(=O)C2(C)CCN2C(=O)c2ccco2)c1 (stereo unspecified),0.9,inactive,–
Cc1ccc(NC(=O)C(C)OC(=O)C2CC3CCCC(C2)C3=O)cc1S(=O)(=O)N1CCOCC1 (stereo unspecified),0.8,inactive,–
S=c1[nH]nc(-c2cccs2)n1/N=C/c1cn(-c2ccccc2)nc1-c1ccc(Cl)cc1,0.1,inactive,–
O=C(CNC(=O)c1ccccc1)NCC(=O)OCC(=O)c1ccccc1 (Bz-Gly-Gly-OPac),0.2,inactive,–
Cc1ccc(C(=O)OCC(=O)N2CCCCCC2)cc1S(=O)(=O)N1CCOCC1,0.9,inactive,–
O=C(NCc1ccccn1)[C@@H]1CCCN1C(=O)[C@@H]1CCCN1C(=O)c1ccccc1,1.4,inactive,–
O=C(CN(c1ccccc1)S(=O)(=O)c1ccc(Cl)cc1)Nc1ccccc1C(=O)N1CCCC1,17.3,–,34.3% (active)
CC1=C(C(=O)N(C(C)C)C(C)C)CC(CC(=O)NCC2CCCCC2)C(=O)N1Cc1ccccc1 (stereo unspecified),0.3,inactive,–
COc1ccccc1/C=C/C=N/NC(=O)CN1CCN(Cc2ccccc2)CC1,0.2,inactive,–
CSCCC(c1nnnn1Cc1ccccc1)N1CCN(C/C=C/c2ccccc2)CC1 (stereo unspecified),1.1,inactive,–
O=C(C[n+]1ccc2c(c1)nnn2-c1ccccc1)c1ccc(Cl)cc1,0.8,–,63.4% (active)
CCOC(=O)N1CCN(C(=O)C2CC(c3ccc(F)cc3)=NO2)CC1 (stereo unspecified),1.8,inactive,–
O=C(Cc1ccc(Cl)cc1)c1ccccc1,0.7,inactive,–
COC(=O)[C@@]12C[C@@H](CC(=O)N3CCC(c4ccccc4)CC3)C(=O)N(Cc3ccccc3)C1=CCC(C)(C)C2,1.2,inactive,–

SMILES,GFP+ MAC1+ double positive [%],outcome,normalized GFP-positive differentiation
CCS(=O)(=O)c1cc([N+](=O)[O-])c(Sc2ccccc2N)s1,1.1,–,150% (active)
CCCCCc1c(Cc2ccccc2)ncn1CCc1ccccc1OC,3.9,inactive,–
CC(=O)c1c(C)[nH]c(C(=O)NCc2ccc(C)cc2)c1C,1.3,inactive,–
C#Cc1ccc(NC(=O)C2(C)CCN2C(=O)Cc2ccc(-c3ccccc3)cc2)cc1 (stereo unspecified),0.8,inactive,–
CC(C)N1C(=O)c2ccccc2NC(=O)C1C(=O)NCc1cccs1 (stereo unspecified),2.7,inactive,–
COc1ccc(CCCNC(=O)C2Cc3c(-c4cccc(C(N)=O)c4)ccnc3O2)cc1 (stereo unspecified),0.5,inactive,–
O=C(Nn1c(-c2ccc(Cl)cc2)nc2ccccc2c1=O)c1cccnc1Cl,2.1,–,151% (active)
O=c1c2c(-c3ccccc3)ccnc2[nH]n1-c1ccccc1,0.5,inactive,–
Fc1cccc(Cl)c1COc1ccc(-c2nnco2)cc1,1.8,inactive,–
O=c1oc2ccccc2c(=O)c2ccccc12,1.6,inactive,–
CCOC(=O)C1=C(CN2CCc3ccccc32)NC(=O)NC1c1ccc(Cl)cc1 (stereo unspecified),3.7,inactive,–
CCOC(=O)c1c(-c2ccc(-c3ccccc3)cc2)csc1NC(=O)CCC(=O)O,0.3,inactive,–
O=C1c2ccccc2-c2ncnc3c(N4CCOCC4)cc(N4CCOCC4)c1c23,4.8,–,41.7% (active)
Cc1cccc(C)c1-n1nnnc1C(CCc1ccccc1)N1CCN(C/C=C/c2ccccc2)CC1 (stereo unspecified),1.8,inactive,–
CCCNC(=O)C1(C)CCN(C(=O)c2cc(F)ccc2C)C1 (stereo unspecified),1.2,inactive,–
COC(=O)[C@]12CCCCC=C1N(Cc1ccc(Cl)cc1Cl)C(=O)[C@H](CC(=O)NCc1cccc3ccccc13)C2,1.1,inactive,–
OC(c1ccccc1)(c1ccccc1)C1CCN(CCCOc2ccccc2)CC1,0.9,inactive,–
O=C(/C=C/c1ccc(OCc2c(F)cccc2Cl)cc1)N1CCOCC1,32,–,144% (active)
Cc1cc(C)cc(OCC(=O)NNC(=O)c2cc3ccccc3oc2=O)c1,0.7,inactive,–
C=CCn1c(SCc2cccc(F)c2)nc2cc(C(=O)N3CCC(C(N)=O)CC3)ccc2c1=O,0.5,inactive,–
C[C@H](NC(=O)CC[C@H]1O[C@@H](n2ccc(=O)[nH]c2=O)[C@H](O)[C@@H]1O)c1cccc2ccccc12,1.1,inactive,–
CCCCCCc1cc2cc(-c3nnc(-c4ccccc4)o3)c(=O)oc2cc1O,56.6,–,197% (active)

SMILES,GFP+ MAC1+ double positive [%],outcome,normalized GFP-positive differentiation
COc1ccc(-c2cc3c(c4c2ccn4C)C2CCC3C2)cn1 (stereo unspecified),1.4,inactive,–
COc1ccc(CC(N)c2csc(NC(=O)NC(c3ccccc3)c3ccccc3)n2)cc1 (stereo unspecified),1.7,inactive,–
Cc1ccc(Nc2ccccc2N)cc1,0.6,–,231% (active)
CC[n+]1cc(C)ccc1/C=C/c1ccc(N(C)C)cc1,14.3,–,385% (active)
CCc1nc2ccc(C(=O)NC3CCN(Cc4ccccc4)CC3)cn2c1N(CC)CCOC,1.3,inactive,–
CC(C)c1cc(Cn2c3ccccc3c(=O)n2C(C)Cn2cc(C3CC3)nn2)on1 (stereo unspecified),2.6,inactive,–
COC(=O)c1sc(N2CCN(Cc3ccccc3)CC2)nc1N,0.5,inactive,–
COC(=O)[C@]12CCCCC=C1N(CCC1=CCCCC1)C(=O)[C@H](CC(=O)N1CCSCC1)C2,0.5,inactive,–
Cc1cc(C(=O)N2CCCC2(C)C(=O)O)c(C)o1 (stereo unspecified),1.3,inactive,–
COC(=O)[C@]12CCCCC=C1N(Cc1ccccc1)C(=O)[C@H](CC(=O)NCc1ccc(C)o1)C2,1.2,inactive,–
Nc1ccc(S(=O)(=O)NC(=O)c2ccccc2)cc1,0.9,inactive,–
COc1ccc(NC(=O)N(C)C[C@H]2Oc3ccc(NC(=O)C4CC4)cc3C(=O)N([C@H](C)CO)C[C@@H]2C)cc1,1.6,–,10.4% (active)
Cc1ccc(Cn2cc(CN3CC(N4CCN(C)CC4)CS3(=O)=O)nn2)cc1 (stereo unspecified),1,inactive,–
CCOC(=O)[C@]12CCCC=C1N(CCC1=CCCCC1)C(=O)[C@H](CC(=O)N1CCN(C(=O)c3ccco3)CC1)C2,2.3,inactive,–
CCCc1c(-c2ccccc2F)ncn1Cc1ccccc1OC,1.4,inactive,–
Cc1nc(Nc2ccccc2F)c2nnn(Cc3ccccc3Cl)c2n1,0.5,inactive,–
Cn1c(Nc2ccc(F)cc2)nc2cc(-c3ccsc3)sc2c1=O,0.7,inactive,–
Cc1ccc2nc(-c3ccco3)c(Cc3cccc(Cl)c3)n2c1,0.9,inactive,–
CC(=O)C[C@@H]1OC[C@H](CO)N1S(=O)(=O)c1ccc(C)cc1,2.1,inactive,–
COC(=O)c1c(-c2ccc(C)cc2)csc1N,2,inactive,–
CN(C)c1ccc(/C=C2\NC(=S)N(Cc3ccccc3)C2=O)cc1,23.7,–,207% (active)
CCOC(=O)c1cc(-c2nnc(-c3cc(OC)c(OC)c(OC)c3)o2)c(C)nc1C,0.3,inactive,–
